Experimental data from paper PMC7819943, “Rice protein-binding microarrays: a tool to detect cis-acting elements near promoter regions in rice”.
Over roughly 35,000 sequences, “fluorescence intensity (a.u.)” has its median near 10,000; the highest 2% begin near 52,000. Many of the other results were omitted from the sample, so the highest values are more common in it than they were.

Each sequence was assayed against T1, OsWOX13 (Oryza sativa, UniProt Q5QMM3 1-267) (assay: protein-binding microarray (RPBM); PBS, 2% BSA, 51.3 ng/ul salmon testes DNA, 50 uM zinc acetate, 200 nM TF, 25 C, 1 h; high values mean tight binding). Conditions: protein: recombinant; tags: N-terminal polyhistidine and DsRed monomer fusion (pET32a); label: CyDye5-dUTP incorporated in the synthesized complementary strand; 3' TTTTT single-stranded linker to array surface; dsDNA, one strand shown.
T1 sequence: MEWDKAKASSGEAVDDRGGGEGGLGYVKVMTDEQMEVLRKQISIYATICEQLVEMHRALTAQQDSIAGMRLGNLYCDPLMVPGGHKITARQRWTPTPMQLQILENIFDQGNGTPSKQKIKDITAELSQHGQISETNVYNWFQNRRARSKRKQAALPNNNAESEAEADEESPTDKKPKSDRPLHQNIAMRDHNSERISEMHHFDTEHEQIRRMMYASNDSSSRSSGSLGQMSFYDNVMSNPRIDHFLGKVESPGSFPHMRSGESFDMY
Method in brief: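 Transcription factors, each fused N-terminally to a polyhistidine tag and DsRed, were expressed in E. coli BL21-CodonPlus and purified on Ni–NTA. A custom Agilent array was made double-stranded by primer extension with Cy5-dUTP and blocked with 2% BSA. It was incubated with 200 nM protein in PBS, 2% BSA, salmon testes DNA and 50 µM zinc acetate at 25 °C for 1 h, then washed. The binding signal is per-feature fluorescence intensity (arbitrary units) read on an Axon 4000B scanner.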

| Sequence | binding signal |
| --- | --- |
| ATTAATTATCTAATTAATTAATTAGCCCATCTGCTTACTTCGGAGTCACCTAGTGCAG | 65000 fluorescence intensity (a.u.) |
| CCTTCATTCATTTCCTAATCCCAATCCCACCCTCCATTTCCGGAGTCACCTAGTGCAG | 3570 fluorescence intensity (a.u.) |
| ATCAGCTGATTACCTCACTGCATCCGTATGATTCGACTTTCGGAGTCACCTAGTGCAG | 7310 fluorescence intensity (a.u.) |
| TCTATAAATTGGCCTAGTACCTGGAAAGTGAAATCTGCCACGGAGTCACCTAGTGCAG | 7920 fluorescence intensity (a.u.) |
| TTTGACCTTTGTTCTGATTGCTACAACGAGGGAAAGTTTACGGAGTCACCTAGTGCAG | 4690 fluorescence intensity (a.u.) |
| GAATTAGCTTGATTGACAGAAACAAATGGCTACAACTACACGGAGTCACCTAGTGCAG | 50600 fluorescence intensity (a.u.) |
| TTTATCAAATTATCGTTTGTGTACTCTAGCTGGTCCTGGACGGAGTCACCTAGTGCAG | 3870 fluorescence intensity (a.u.) |
| GTTGGTTAATTGCAATTTAATTGTTGTATTGTAAGAGTCTCGGAGTCACCTAGTGCAG | 56100 fluorescence intensity (a.u.) |
| CTGAAATGATTTTCATTTGATTCAAATGGGCCTAAGAATTCGGAGTCACCTAGTGCAG | 17200 fluorescence intensity (a.u.) |
| GGCTTAATTGTTGATTAAACATCAGGCTCTTCTTGCATATCGGAGTCACCTAGTGCAG | 54900 fluorescence intensity (a.u.) |
| CTGCAACTAAATTTTAGGATTAATTTAAGGAACTTTCGGGCGGAGTCACCTAGTGCAG | 11300 fluorescence intensity (a.u.) |
| GGTTGGATGGTTGGATTTGATGTGGATTTGAATTGTTATGCGGAGTCACCTAGTGCAG | 7890 fluorescence intensity (a.u.) |
| GATTGGTCATAATTATATATATATATTACTTCCTAATCACCGGAGTCACCTAGTGCAG | 6390 fluorescence intensity (a.u.) |
| CAAATAATTATTATACTTTGTCATGTCATATAAACTATATCGGAGTCACCTAGTGCAG | 17900 fluorescence intensity (a.u.) |
| GCATAGATTATTATGCAGAAAGTTCATGTATATGACCAGCCGGAGTCACCTAGTGCAG | 6640 fluorescence intensity (a.u.) |
| CAACTAAACTTTTAATTTTAGCATAAACTAAACAGACCCACGGAGTCACCTAGTGCAG | 5430 fluorescence intensity (a.u.) |
| TACAATTGATTATGTAAAGTTTGTGTCTTGTACTAGAGGGCGGAGTCACCTAGTGCAG | 43900 fluorescence intensity (a.u.) |
| TAAGTAGATCGAAAATGTTTCAATCATTTAAATCAGGCGTCGGAGTCACCTAGTGCAG | 4180 fluorescence intensity (a.u.) |
| TTCTCATTTTATTTAATTTAAAAGTAATTTATTACATGTTCGGAGTCACCTAGTGCAG | 11600 fluorescence intensity (a.u.) |
| CACACTATTAATCATTTTGATTTTGGTATACTGCACTTTTCGGAGTCACCTAGTGCAG | 6110 fluorescence intensity (a.u.) |
| TTTTAAATTTAAAATAATTAAAACTCAATTAATAATTTGTCGGAGTCACCTAGTGCAG | 31300 fluorescence intensity (a.u.) |

| Sequence | binding signal |
| --- | --- |
| ACGGAATGAACACTAATTTACTTAATACATAGAACCACGGCGGAGTCACCTAGTGCAG | 19400 fluorescence intensity (a.u.) |
| TAAGTTAAATAACTATTAATTGTGGCCTGTGCTCAGCCTTCGGAGTCACCTAGTGCAG | 9070 fluorescence intensity (a.u.) |
| TTGCTGATTGAAGCTGATACTGTCGTGAAATGAACCATGTCGGAGTCACCTAGTGCAG | 38200 fluorescence intensity (a.u.) |
| ATATAATTAAATGATTAATTAATTAGTACCGTTTTACTTGCGGAGTCACCTAGTGCAG | 65500 fluorescence intensity (a.u.) |
| TGAAATTAATTTGATGTGATAGATTTCTAGGTTTTCTTTGCGGAGTCACCTAGTGCAG | 64300 fluorescence intensity (a.u.) |
| AAATGTCTTGTAGATTGATATATTACATGGAACAAAATTTCGGAGTCACCTAGTGCAG | 3240 fluorescence intensity (a.u.) |
| TAGATGATTGCACTAGATTTTGCTTTGTGTACTTATTGAACGGAGTCACCTAGTGCAG | 32900 fluorescence intensity (a.u.) |
| GGCTGACGTCTAAATAAATTTTGAGTAAATTACATTAGCGCGGAGTCACCTAGTGCAG | 15600 fluorescence intensity (a.u.) |
| TTGATTGCTTGTTTGATTGGTGGTTCTTGAGCGAGAAGAGCGGAGTCACCTAGTGCAG | 63300 fluorescence intensity (a.u.) |
| AATGATTAGAATTTGGTAAAGTAGAGGACAAAGATAAAATCGGAGTCACCTAGTGCAG | 7910 fluorescence intensity (a.u.) |
| CAACAGGATTGGAAGTGATCAGAGACAGGCAATGAAATCCCGGAGTCACCTAGTGCAG | 8460 fluorescence intensity (a.u.) |
| ATAAATAAATACTCTAATTGCAAGCAACCAACGTCCCAACCGGAGTCACCTAGTGCAG | 5780 fluorescence intensity (a.u.) |
| GGCTAATAGTAGGTTGATTAGTCCTTATTGTGCTTGCCCTCGGAGTCACCTAGTGCAG | 28500 fluorescence intensity (a.u.) |
| AAAATTCATGATTGATTTTGTAGTGGATCAACCTTGCCAACGGAGTCACCTAGTGCAG | 52400 fluorescence intensity (a.u.) |
| TGAAAATTTTGTCGGAAATTTATCAGTGTATCAACTGTCTCGGAGTCACCTAGTGCAG | 6470 fluorescence intensity (a.u.) |
| CTTAAAACAAATGATTGTTTACGTTCCGTCAATCATGCCCCGGAGTCACCTAGTGCAG | 21200 fluorescence intensity (a.u.) |
| ATAAATTACTTTTCGTTTGCAAATATGCTGTTTGAATAAGCGGAGTCACCTAGTGCAG | 13300 fluorescence intensity (a.u.) |
| ATCTTAATTGAAACAAACACAGCTTTAGTATATGCATGTCCGGAGTCACCTAGTGCAG | 58900 fluorescence intensity (a.u.) |
| CAACGCCTGTAATTGCTCCTCCTGGCATGCAAGCCTTGTCCGGAGTCACCTAGTGCAG | 5050 fluorescence intensity (a.u.) |
| AACACCATACCAAAATCCAAATATACTTATATTTTACTTACGGAGTCACCTAGTGCAG | 65000 fluorescence intensity (a.u.) |
| TTAAAAGTTTGATTGAAATTGGAACGATGTGATGGAAAAGCGGAGTCACCTAGTGCAG | 22400 fluorescence intensity (a.u.) |
